Results on 13 compounds are retold here after PubChem BioAssay (NCI).

Among the test systems are HCT-15 colon; HT29 colon; SNB-75 CNS; SNB-19 CNS; U251 CNS; PC-3 prostate; SK-MEL-5 melanoma; UACC-62 melanoma; LOX IMVI melanoma; SK-MEL-28 melanoma.
Holding throughout (assay): NCI-60 one-dose screen, 48 h (100 = growth as untreated, 0 = no growth, -100 = all killed)
Common to all, as to details: 10 µM unless noted

The panel holds about 83,000 compounds, 20% with a hit somewhere; the sample as a whole holds those more often.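 Treatment: one concentration, 48 hours, 96-well format. Scoring: percent growth, with anything below 10 considered active.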 Unmarked numbers belong to inactive results. Active and inactive are the calls of the source.

`O=C(CN1C(=O)NC2NC(=O)NC21)N/N=C/c1cccc([N+](=O)[O-])c1` (stereo not given): the growth is 100% in the test on HCT-15 colon; 107% with HT29 colon; 80% with SNB-75 CNS; 98.8% in the test on SNB-19 CNS; 111% with U251 CNS; 106% in the test with PC-3 prostate. The growth in the test with SK-MEL-5 melanoma is 100%; in the test with UACC-62 melanoma, 88.8%; in the test on LOX IMVI melanoma, 98.1%; with SK-MEL-28 melanoma, 111%.

Consider `Nc1c(C(=O)c2ccc(Cl)cc2)sc(Nc2ccccc2)c1-c1nc2ccccc2s1`, for which the growth in the test with HCT-15 colon was 39.7%; in the test on HT29 colon it was 17.9%; in the test with SNB-75 CNS, 18.1%; with SNB-19 CNS it was 62.1%; with U251 CNS, 4.94% (active); with PC-3 prostate, 10.3%. Moreover, the growth in the test on SK-MEL-5 melanoma is 55.1%; in the test on UACC-62 melanoma, 7.88% (active); with LOX IMVI melanoma, 17.8%; with SK-MEL-28 melanoma, 42.6%.

For `CN(C)c1ccc(/C=N/NC(=O)CSc2nc3sc4c(c3c(=O)n2-c2ccccc2)CCCCC4)cc1`, the growth in the test on HCT-15 colon is 43.8%; in the test on HT29 colon, 45.8%; in the test with SNB-75 CNS it was -2.33% (active); with SNB-19 CNS, 48.8%; in the test on U251 CNS it was 5.23% (active); in the test on PC-3 prostate, -23.4% (active). Besides, the growth in the test on SK-MEL-5 melanoma was 46.2%; in the test with UACC-62 melanoma, 8.03% (active); in the test on LOX IMVI melanoma, 37.1%; in the test on SK-MEL-28 melanoma, 47.4%.

On to `CC(=O)c1ccc(Nc2nccc(-c3ccc(Cl)cc3)n2)cc1`, for which the growth is 82.3% in the test on HCT-15 colon; 86.2% with HT29 colon; 105% with SNB-75 CNS; 98% in the test on SNB-19 CNS; 78.4% in the test on U251 CNS; 89.6% in the test on PC-3 prostate. Besides, the growth in the test with SK-MEL-5 melanoma was 102%; in the test with UACC-62 melanoma it was 86.5%; in the test with LOX IMVI melanoma it was 90.7%; in the test with SK-MEL-28 melanoma, 113%.

For `C=CCn1c(SCC(=O)Nc2ccc(C(=O)/C=C/c3cc(OC)c(OC)c(OC)c3)cc2)nnc1-c1cc(-c2ccc(S(N)(=O)=O)cc2)nc2ccccc12`, the growth in the test with HCT-15 colon was 97.7%; in the test with HT29 colon it was 98.1%; with SNB-75 CNS it was 77.2%; with SNB-19 CNS it was 74.2%; in the test with U251 CNS, 58.9%; in the test with PC-3 prostate, 84.1%. Besides, the growth with SK-MEL-5 melanoma is 87.6%; with UACC-62 melanoma, 74.7%; with LOX IMVI melanoma, 73%; in the test on SK-MEL-28 melanoma it was 103%.

With `COc1ccc(CNc2c3ccccc3nc3ccccc23)cc1OC`, the growth was 10.3% in the test with HCT-15 colon; 4.44% (active) with HT29 colon; 24.8% with SNB-75 CNS; 21.8% in the test on SNB-19 CNS; 23.2% in the test with U251 CNS; 22% with PC-3 prostate. For the same compound, the growth in the test on SK-MEL-5 melanoma was 17.5%; in the test on UACC-62 melanoma it was 26.8%; in the test with LOX IMVI melanoma, -3.83% (active); with SK-MEL-28 melanoma it was 35.2%.

Consider `O=C(OCC(O)(CO)C(=O)NC12CC3CC(CC(C3)C1)C2)c1ccc(Cl)cc1` (stereo not given), for which the growth was 104% in the test with HCT-15 colon; 94.8% in the test with HT29 colon; 97.6% in the test on SNB-75 CNS; 96.2% in the test on SNB-19 CNS; 93.5% with U251 CNS; 93.7% in the test with PC-3 prostate. For the same compound, the growth in the test on SK-MEL-5 melanoma is 101%; in the test with UACC-62 melanoma, 97.4%; in the test on LOX IMVI melanoma it was 95.2%; in the test with SK-MEL-28 melanoma it was 113%.

In the case of `Cc1ccc(Nc2cc(N)nc(N)n2)cc1`, the growth in the test with HCT-15 colon is 104%; in the test on HT29 colon it was 103%; with SNB-75 CNS, 84.2%; in the test on SNB-19 CNS, 110%; in the test with U251 CNS, 109%; with PC-3 prostate, 98%. Besides, the growth in the test with SK-MEL-5 melanoma is 98.2%; in the test with UACC-62 melanoma, 97.2%; with LOX IMVI melanoma, 97.9%; in the test on SK-MEL-28 melanoma it was 105%.

With `COc1ccc(Cn2cc3c(c2)-c2oncc2CC3)cc1`, the growth with HCT-15 colon was 54.8%; in the test on HT29 colon, 9.48% (active); in the test on SNB-75 CNS it was 50.6%; with SNB-19 CNS, 71.8%; in the test with U251 CNS, 42.8%; in the test with PC-3 prostate, 82.3%. The growth with SK-MEL-5 melanoma is 49.7%; in the test on UACC-62 melanoma, 38.6%; with LOX IMVI melanoma, 59%; in the test on SK-MEL-28 melanoma, 69.9%.

As to `C#Cc1cccc(Nc2ncnc3ccc(-c4cnc(Cl)c(NS(C)(=O)=O)c4)cc23)c1`, the growth is -32.2% (active) in the test on HCT-15 colon; -21.1% (active) with HT29 colon; -21.8% (active) with SNB-75 CNS; -24.3% (active) in the test with SNB-19 CNS; -61.6% (active) in the test with U251 CNS; -7.01% (active) with PC-3 prostate. Moreover, the growth is -95.6% (active) in the test on SK-MEL-5 melanoma, -67.9% (active) with UACC-62 melanoma, -53.4% (active) in the test on LOX IMVI melanoma and -12.1% (active) in the test with SK-MEL-28 melanoma.

On to `C=CCNc1nc(O)c(/C=C2\C=Nc3ncccc32)s1`, for which the growth with HCT-15 colon was 24.7%; with HT29 colon it was 26.4%; in the test with SNB-75 CNS, -67.3% (active); with SNB-19 CNS it was 11%; in the test with U251 CNS, 0.764% (active); in the test with PC-3 prostate, 12.6%. In addition, the growth is 2.01% (active) with SK-MEL-5 melanoma, 9.75% (active) with UACC-62 melanoma, 0.553% (active) in the test with LOX IMVI melanoma and -2.4% (active) in the test with SK-MEL-28 melanoma.

For `COC(=O)[C@H]1Cc2c([nH]c3ccccc23)[C@H](c2ccc3c(c2)OCO3)N1`, the growth in the test with HCT-15 colon was 100%; in the test with HT29 colon it was 106%; in the test on SNB-75 CNS, 74.8%; in the test with SNB-19 CNS it was 96.4%; with U251 CNS, 96.8%; in the test with PC-3 prostate it was 93.2%. The growth in the test on SK-MEL-5 melanoma was 101%; in the test on UACC-62 melanoma, 88.1%; with LOX IMVI melanoma, 93.6%; in the test with SK-MEL-28 melanoma, 108%.

As for `COc1ccc2c(O)cc3c(c2c1)[C@H](CCl)CN3C(=O)c1cc2cc(NC(=O)CCN3CCOCC3)ccc2[se]1`, the growth with HCT-15 colon is 0% (active); in the test with HT29 colon, -39.8% (active); with SNB-75 CNS, -87.8% (active); in the test with SNB-19 CNS, -76.2% (active); with U251 CNS it was -85.7% (active); in the test with PC-3 prostate it was 74.1%. Further, the growth was -85.9% (active) in the test with SK-MEL-5 melanoma, -76.4% (active) in the test with UACC-62 melanoma, -62.5% (active) with LOX IMVI melanoma and -58.7% (active) in the test with SK-MEL-28 melanoma.
